SMILES strings stand for the structures. A number with no mark means an inactive call.
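Also: TDF is a line of transformed human dermal fibroblasts of mesenchymal origin.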

The subject of this experiment is TDF. Briefly: H1.0 immunofluorescence intensity relative to DMSO (% of DMSO); higher = stronger H1.0 induction, active = 120 or more. To be noted: concentration: 10 µM; 24 h. In short, it runs like this:
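Compounds were applied at 10 µM for 24 h at 37 °C, in triplicate, to HCC1569 and TDF cells. The cells were then fixed and stained for H1.0, and nuclei were counterstained with DAPI. Nuclear H1.0 intensity or cell number is reported relative to the plate control as a percent, taking the median of replicates. Smoothing for positional effects was applied to HCC1569 values only.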
For the compound `OCC1CCCN2CCCCC12` (stereo not drawn) [Lupinine], the H1.0 immunofluorescence intensity was 96.3.
Under `CCN1CC2(COC)CCC(OC)C34C5CC6C(OC)CC7(OCOC7(C(O)C23)C14)C5C6OC` (stereo not drawn) [Delcorine] stands 99; under `CC(O)C(C)OC(=O)C1CC2c3cccc4c3c(cn4C(C)C)CC2N(C)C1.O=C(O)C=CC(=O)O` (stereo not drawn) [LY-53,857 maleate], 96.5.
In the case of `O=C(O)c1nn(Cc2ccc(Cl)cc2Cl)c2ccccc12` [Lonidamine] it was 94.3; in that of `Cl.NCC(O)c1cc(O)c(O)cc1F` (stereo not drawn) [6-Fluoronorepinephrine hydrochloride], 89.4.
In the case of `Cl.Cl.Clc1ccc(N2CC3CCC(C2)N3)nn1` it was 90.8; in that of `O=C1Nc2ccc3ncsc3c2C1=Cc1cnc[nH]1` [PKR Inhibitor], 112.
On to `BrC1C(Br)C(Br)C(Br)C(Br)C1Br` (stereo not drawn), for which the H1.0 immunofluorescence intensity is 97.
Take `CCCN1CC(CSC)CC2c3cccc4[nH]cc(c34)CC21.CS(=O)(=O)O` (stereo not drawn) [Pergolide methanesulfonate]: the H1.0 immunofluorescence intensity was 98.1.
In the case of `NC(CCCCCP(=O)(O)O)C(=O)O` (stereo not drawn) [D(-)-2-Amino-7-phosphonoheptanoic acid] it was 97.7; in that of `Cl.Cl.Fc1ccc(C(OCCN2CCN(CCCc3ccccc3)CC2)c2ccc(F)cc2)cc1`, 96.7; in that of `CN1C2CCC1CC(OC(=O)C(CO)c1ccccc1)C2` (stereo not drawn) [Hyoscyamine], 97.8.
In the case of `Br.CN1C2CC(OC(=O)C(CO)c3ccccc3)CC1C(O)C2` (stereo not drawn) [Anisodamine] it was 101.
In the case of `CC12CCC3C(CCC4CC(O)CCC43C)C1CCC2=O` (stereo not drawn) [Androsterone] it was 91.7; in that of `Cc1nc(-c2ccc(-c3ccc(C(=O)N4CCc5cc6c(cc54)C4(CCN(C)CC4)CO6)cc3)c(C)c2)no1.Cl`, 114.
For the compound `CNCC(O)c1ccc(O)cc1` (racemic), the H1.0 immunofluorescence intensity is 91.
In the case of `CCC1C(C)=NN=C(c2ccc(OC)c(OC)c2)c2cc(OC)c(OC)cc21` (stereo not drawn) it was 93.1; in that of `CCCCCC=CCC=CCC=CCC=CCCCC(=O)NCC(=O)O` [N-arachidonylglycine], 98.2; in that of `CC=C1CN2CCC34C(=C(CC=O)C1CC23)Nc1ccccc14` (stereo not drawn) [Norfluorocurarine], 97.8.
Under `C[N+]1(C)C2CCC1CC(OC(=O)c1c[nH]c3ccccc13)C2.[I-]` (stereo not drawn) [3-Tropanylindole-3-carboxylate methiodide] stands 95.5; under `COc1ccc(CCN2CCC(Nc3nc4ccccc4n3Cc3ccc(F)cc3)CC2)cc1` [Astemizole], 109.
Under `CC(C)C1C(=O)OC2CCN3CC=C(COC(=O)C(C)(O)C1(C)O)C23` (stereo not drawn) [Trichodesmine] stands 93.2; under `Cl.N[C@@H](CCl)C(=O)O` [beta-Chloro-L-alanine hydrochloride], 92.7; under `CC(=O)C1CCC2C3CCC4CC(O)CCC4(C)C3C(=O)CC12C` (stereo not drawn) [5alpha-Pregnan-3alpha-ol-11,20-dione], 94.1.
In the case of `C#C[C@]1(O)CC[C@H]2[C@@H]3CC[C@H]4Cc5nc6nc7ccccc7n6cc5C[C@]4(C)[C@H]3CC[C@@]21C`, the H1.0 immunofluorescence intensity is 99.
Under `NC(=O)c1cc(N2CC2)c([N+](=O)[O-])cc1[N+](=O)[O-]` stands 89.4; under `COc1ccccc1N1CCNCC1.Cl` [1-(2-Methoxyphenyl)piperazine hydrochloride], 96.4; under `CCN(CC)C(=O)NC1C=C2c3cccc4[nH]cc(c34)CC2N(C)C1` (stereo not drawn) [S-(-)-Lisuride], 95.5.
Under `C#CC1(O)CCC2C3CCC4=CC(=O)CCC4=C3C=CC21CC` (stereo not drawn) [Gestrinone] stands 91.2; under `CCc1c(C(=O)OC)ncc2[nH]c3cc(OC)c(OC)cc3c12` [Methyl 6,7-dimethoxy-4-ethyl-beta-carboline-3-carboxylate], 88.1; under `CC[NH+](CC)CC.Nc1ncnc2c1ncn2C1OC2COP([O-])(=S)OC2C1O` (stereo not drawn) [Rp-cAMPS triethylamine], 86.
Consider `CC(C)Oc1cccnc1N(C)C1CCN(Cc2ccccc2)CC1.O=C(O)C=CC(=O)O`, for which the H1.0 immunofluorescence intensity is 99.
Under `C=CCN1CCC23c4c5ccc(O)c4OC2C(=O)CCC3(O)C1C5` (stereo not drawn) [Naloxone] stands 99.5.

These data come from the supplement of paper PMC7156485.
